Assay results as given in PubChem BioAssay (Tox21).
A number with no mark means an inactive call. Inconclusive results are not listed. Entries that show only a call come without a potency. Active and inactive are the calls of the source. Unless noted, calls follow the shape of the dose curve; as a rule, active = well fitted curve in the direction sought with a large enough effect in the repeat runs; inconclusive = weak or mixed curves; inactive = no such curve, though single readings can be large; an effect the other way counts as inactive or inconclusive.

Legend:
[1] = qHTS assay to identify small molecule HDAC inhibitors (AID 1259364); also: nearly all actives have a fitted effect of over 45% in size; also: potency is read from the fitted curve at half-maximal effect
Method in brief: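 Wild-type HCT-116 cells, plated overnight at 37 C, exposed to compounds 2 hr at 37 C; luminogenic HDAC-Glo substrate then added 30 min at room temperature. Luminescence reports relative endogenous class I/II HDAC activity.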

[2] = qHTS assay to identify small molecule HDAC inhibitors - cell viability counter screen (AID 1259365); also: series mostly up to about 92 µM; nearly all actives have a fitted effect of over 50% in size
Method in brief: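 HCT-116 (wild type), 1,500 cells/well, overnight 37C/5% CO2; compound in DMSO 2hr; CellTiter-Glo 30min RT; luminescence read.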

[3] = qHTS assay to identify small molecule agonists of the sonic hedgehog signaling (Shh) pathway - cell viability counter screen (AID 1259366); also: nearly all actives have a fitted effect of over 50% in size
Method in brief: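 CellTiter-Fluor fluorescence read-out, 1 hr at 37C, added after 23hr compound exposure. Cells: 3T3 Gli1-Luc, an NIH/3T3 clone with stably integrated Gli1-Luc reporter, plated 4hr before compound.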

[4] = qHTS assay to identify small molecule agonists of the sonic hedgehog signaling (Shh) pathway (AID 1259368; calls by dose curve;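 also: NIH/3T3-derived 3T3Gli1-Luc cells carrying a stable Gli1-driven firefly luciferase reporter; series mostly up to about 92 µM; nearly all actives have a fitted effect of over 15% in size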)
Method in brief: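 NIH/3T3-derived 3T3Gli1-Luc cells with stably integrated Gli1-driven firefly luciferase, 2,000 cells/well, compounds added after 4 hr. Incubated 24 hr at 37C, 5% CO2; luminescence read after 30 min with luciferase reagent at room temperature.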

[5] = molecular target: Estrogen receptor beta (Homo sapiens) (UniProt Q92731); test: qHTS assay to identify small molecule agonists of the estrogen receptor beta (ER-beta) signaling pathway (AID 1259377; active = well fitted activation curve with a large enough effect in the signal ratio in the repeat runs, not every such curve was filed as active; the % refers to the signal ratio)
Estrogen receptor beta (Homo sapiens), sequence (Q92731 whole entry, looked up): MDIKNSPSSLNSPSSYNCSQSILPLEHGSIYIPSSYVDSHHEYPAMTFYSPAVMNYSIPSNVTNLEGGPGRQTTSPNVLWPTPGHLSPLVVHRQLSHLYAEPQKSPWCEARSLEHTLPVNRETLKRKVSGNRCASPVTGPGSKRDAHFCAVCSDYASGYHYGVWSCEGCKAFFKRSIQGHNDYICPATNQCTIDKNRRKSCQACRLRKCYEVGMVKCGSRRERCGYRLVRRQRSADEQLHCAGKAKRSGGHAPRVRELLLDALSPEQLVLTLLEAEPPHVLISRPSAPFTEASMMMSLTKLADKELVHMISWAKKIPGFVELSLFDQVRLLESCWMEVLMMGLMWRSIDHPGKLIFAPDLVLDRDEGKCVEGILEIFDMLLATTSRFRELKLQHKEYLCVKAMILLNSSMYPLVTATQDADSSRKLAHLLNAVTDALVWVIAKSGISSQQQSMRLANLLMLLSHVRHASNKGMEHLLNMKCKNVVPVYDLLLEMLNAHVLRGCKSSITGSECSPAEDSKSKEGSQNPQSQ
Method in brief: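 Beta-lactamase reporter readout: fluorescence of LiveBLAzer B/G FRET substrate after 2 h at room temperature, following 16 h compound treatment of ER-beta-UAS-bla HEK293T cells at 37C in 2% charcoal-stripped FBS medium.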

[6] = molecular target: Estrogen receptor beta (Homo sapiens) (UniProt Q92731); test: qHTS assay to identify small molecule antagonists of the estrogen receptor beta (ER-beta) signaling pathway (AID 1259378; active = well fitted inhibition curve with a large enough effect in the signal ratio in the repeat runs, not every such curve was filed as active; the % refers to the signal ratio)
Method in brief: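 ER-beta-UAS-bla HEK293T (GripTite) cells in 2% charcoal-stripped FBS medium were preincubated 6 hr at 37C, dosed with compound, then stimulated with 1 nM E2 (final) for 16 hr; beta-lactamase reporter read by B/G FRET fluorescence after 2 hr substrate loading.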

[7] = qHTS assay to identify small molecule agonists of the androgen receptor (AR) signaling pathway in the presence of an antagonist - cell viability counter screen (AID 1259379); also: nearly all actives have a fitted effect of over 25% in size; also: potency is read from the fitted curve at half-maximal effect
Method in brief: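 MDA-kb2 cells (MMTV-luciferase, AR/GR), 3,000/well, 5 h attachment, then 3.0 µM nilutamide (final) and compounds at 15 concentrations. Viability by CellTiter-Fluor fluorescence after 16 h at 37 °C, 0% CO2, in the reporter wells.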

[8] = qHTS assay to identify small molecule agonists of the estrogen receptor beta (ER-beta) signaling pathway - cell viability counter screen (AID 1259380); also: nearly all actives have a fitted effect of over 30% in size
Method in brief: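 ER-beta-UAS-bla HEK293T cells in medium with 2% charcoal-stripped FBS, pre-incubated 6 hr, then treated 16 hr at 37C. Cytotoxicity read in the same wells by CellTiter-Glo luminescence after 30 min at room temperature.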

[9] = qHTS assay to identify small molecule antagonists of the estrogen receptor beta (ER-beta) signaling pathway - cell viability counter screen (AID 1259382); also: series mostly up to about 92 µM; nearly all actives have a fitted effect of over 55% in size
Method in brief: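 ER-beta-UAS-bla HEK293T cells in 2% charcoal-stripped FBS medium, treated with compound plus 1 nM 17-beta-estradiol for 16 h at 37C. Viability read by CellTiter-Glo luminescence after 30 min at room temperature in the same wells.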

[10] = molecular target: Estrogen receptor (Homo sapiens) (UniProt P03372); test: qHTS assay to identify small molecule agonists of the estrogen receptor alpha (ER-alpha) signaling pathway in the presence of an antagonist (AID 1259383; calls by dose curve; also: top concentration of the series differs between compounds; nearly all actives have a fitted effect of over 15% in size)
Estrogen receptor (Homo sapiens), sequence (P03372 whole entry, looked up): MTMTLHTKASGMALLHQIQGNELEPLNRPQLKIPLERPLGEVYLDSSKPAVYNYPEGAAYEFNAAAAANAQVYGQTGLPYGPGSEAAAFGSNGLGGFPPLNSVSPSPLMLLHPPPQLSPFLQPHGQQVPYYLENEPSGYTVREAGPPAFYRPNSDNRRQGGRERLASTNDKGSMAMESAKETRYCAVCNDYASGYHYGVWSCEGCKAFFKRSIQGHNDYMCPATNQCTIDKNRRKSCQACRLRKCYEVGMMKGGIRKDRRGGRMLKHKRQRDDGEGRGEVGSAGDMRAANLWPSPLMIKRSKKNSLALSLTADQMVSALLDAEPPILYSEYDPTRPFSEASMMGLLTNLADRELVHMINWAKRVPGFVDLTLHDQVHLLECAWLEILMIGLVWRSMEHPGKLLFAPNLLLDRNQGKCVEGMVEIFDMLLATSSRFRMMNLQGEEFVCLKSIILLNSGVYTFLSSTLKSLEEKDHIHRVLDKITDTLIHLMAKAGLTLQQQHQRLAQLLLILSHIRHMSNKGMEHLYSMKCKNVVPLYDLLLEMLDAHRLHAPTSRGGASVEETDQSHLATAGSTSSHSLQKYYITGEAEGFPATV
Method in brief: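 VM7Luc4E2 cells express endogenous full-length ER-alpha with an ERE-luciferase reporter and were hormone-deprived for 5 days. Compounds at 15 concentrations were added with 10.0nM ICI-182,780 for 22hr at 37C. Luminescence was read with ONE-Glo.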

[11] = molecular target: Progesterone receptor (Homo sapiens) (UniProt P06401); test: qHTS assay to identify small molecule agonists of the progesterone receptor (PR) signaling pathway (AID 1346784; calls by dose curve; also: nearly all actives have a fitted effect of over 30% in size)
Progesterone receptor (Homo sapiens), sequence (P06401 whole entry, looked up): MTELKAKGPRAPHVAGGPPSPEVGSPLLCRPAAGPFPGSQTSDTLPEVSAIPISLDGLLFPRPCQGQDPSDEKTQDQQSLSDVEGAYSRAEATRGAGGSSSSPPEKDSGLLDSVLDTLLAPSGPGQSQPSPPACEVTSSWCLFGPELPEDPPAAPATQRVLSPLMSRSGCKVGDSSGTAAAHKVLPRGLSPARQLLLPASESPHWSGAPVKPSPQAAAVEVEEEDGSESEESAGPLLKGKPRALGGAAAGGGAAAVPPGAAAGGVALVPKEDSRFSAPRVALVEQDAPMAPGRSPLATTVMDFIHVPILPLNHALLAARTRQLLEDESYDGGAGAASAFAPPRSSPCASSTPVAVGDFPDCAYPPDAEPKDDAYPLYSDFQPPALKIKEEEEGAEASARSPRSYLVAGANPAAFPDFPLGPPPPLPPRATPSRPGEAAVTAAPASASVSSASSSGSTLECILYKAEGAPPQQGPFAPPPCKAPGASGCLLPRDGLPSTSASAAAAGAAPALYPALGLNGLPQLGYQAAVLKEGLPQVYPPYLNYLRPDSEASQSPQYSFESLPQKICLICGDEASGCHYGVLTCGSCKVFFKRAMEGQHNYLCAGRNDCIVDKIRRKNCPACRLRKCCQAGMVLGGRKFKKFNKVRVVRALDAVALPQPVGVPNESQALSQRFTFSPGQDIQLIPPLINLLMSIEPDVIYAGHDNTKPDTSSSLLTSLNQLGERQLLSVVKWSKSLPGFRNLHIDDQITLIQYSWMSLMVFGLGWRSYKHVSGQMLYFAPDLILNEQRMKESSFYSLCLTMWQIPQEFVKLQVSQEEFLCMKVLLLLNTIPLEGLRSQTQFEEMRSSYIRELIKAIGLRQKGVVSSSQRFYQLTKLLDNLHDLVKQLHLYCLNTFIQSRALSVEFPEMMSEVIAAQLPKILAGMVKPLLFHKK
Method in brief: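 HEK 293T PR-UAS-bla reporter cells, 2% charcoal-stripped FBS; 6 hr settle at 37C/5% CO2, compound (DMSO) 16 hr, LiveBLAzer B/G FRET substrate 2 hr RT, fluorescence intensity read.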

[12] = qHTS assay to identify small molecule antagonists of the progesterone receptor (PR) signaling pathway - cell viability counter screen (AID 1346798); also: series mostly up to about 92 µM; nearly all actives have a fitted effect of over 50% in size
Method in brief: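 Luminescence readout (CellTiter-Glo, 30 min, RT) of viability in PR-UAS-bla HEK293T cells exposed to compound and R5020 agonist for 16 hr at 37C, 5% CO2; run in the same wells as the beta-lactamase reporter read.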

[13] = qHTS assay to identify small molecule agonists of the progesterone receptor (PR) signaling pathway - cell viability counter screen (AID 1346799; calls by dose curve; also: nearly all actives have a fitted effect of over 45% in size)
Method in brief: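 HEK293T PR-UAS-bla, 3,000 cells/well, 2% charcoal-stripped FBS; 6 h settle, compound 16 h at 37C/5% CO2; LiveBLAzer 2 h RT, then CellTiter-Glo 30 min RT, luminescence read.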

[14] = qHTS assay to identify small molecule antagonists of the TGF-beta/Smad signaling pathway - cell viability counter screen (AID 1346824); also: nearly all actives have a fitted effect of over 50% in size
Method in brief: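 SBE-bla HEK 293T cells were plated overnight at 37 C, then given compounds in DMSO plus TGF-beta1 (added as 0.25 ng/mL solution) for 5 hr. After the bla read, CellTiter-Glo was added to the same wells and luminescence read after 30 min at room temperature.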

[15] = qHTS assay to identify small molecule antagonists of the sonic hedgehog signaling (Shh) pathway - cell viability counter screen (AID 1259367); also: nearly all actives have a fitted effect of over 55% in size
Method in brief: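 After a 4 hr settling period, 3T3 Gli1-Luc cells were treated with DMSO-dissolved chemicals and conditioned medium, kept 24 hr at 37C in 5% CO2, and assayed for viability by CellTiter-Fluor fluorescence following 1 hr reagent incubation.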

[16] = qHTS assay to identify small molecule antagonists of the sonic hedgehog signaling (Shh) pathway (AID 1259369; calls by dose curve; also: nearly all actives have a fitted effect of over 45% in size)
Method in brief: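 NIH/3T3-derived Gli1-Luc reporter cells plated 4 h, dosed with compound, then stimulated with conditioned medium for 24 h at 37 C. Firefly luciferase luminescence read after 30 min with detection reagent at room temperature.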

[17] = qHTS assay to identify small molecule agonists or antagonists of the thyroid stimulating hormone receptor (TSHR) signaling pathway - wild type cell line counter screen (AID 1259384; calls by dose curve)
Method in brief: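 Wild-type HEK293 cells were plated 18 h at 37 C/5% CO2, pin-dosed with compound plus Ro20-1724 medium, held 30 min at room temperature, then given cAMP-d2 and anti-cAMP-cryptate; fluorescence was read after 1 h. Fifteen concentrations, triplicate.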

[18] = molecular target: Thyrotropin receptor (Homo sapiens) (UniProt P16473); test: qHTS assay to identify small molecule antagonists of the thyroid stimulating hormone receptor (TSHR) signaling pathway (AID 1259385; calls by dose curve; also: nearly all actives have a fitted effect of over 20% in size)
Thyrotropin receptor (Homo sapiens), sequence (P16473 whole entry, looked up): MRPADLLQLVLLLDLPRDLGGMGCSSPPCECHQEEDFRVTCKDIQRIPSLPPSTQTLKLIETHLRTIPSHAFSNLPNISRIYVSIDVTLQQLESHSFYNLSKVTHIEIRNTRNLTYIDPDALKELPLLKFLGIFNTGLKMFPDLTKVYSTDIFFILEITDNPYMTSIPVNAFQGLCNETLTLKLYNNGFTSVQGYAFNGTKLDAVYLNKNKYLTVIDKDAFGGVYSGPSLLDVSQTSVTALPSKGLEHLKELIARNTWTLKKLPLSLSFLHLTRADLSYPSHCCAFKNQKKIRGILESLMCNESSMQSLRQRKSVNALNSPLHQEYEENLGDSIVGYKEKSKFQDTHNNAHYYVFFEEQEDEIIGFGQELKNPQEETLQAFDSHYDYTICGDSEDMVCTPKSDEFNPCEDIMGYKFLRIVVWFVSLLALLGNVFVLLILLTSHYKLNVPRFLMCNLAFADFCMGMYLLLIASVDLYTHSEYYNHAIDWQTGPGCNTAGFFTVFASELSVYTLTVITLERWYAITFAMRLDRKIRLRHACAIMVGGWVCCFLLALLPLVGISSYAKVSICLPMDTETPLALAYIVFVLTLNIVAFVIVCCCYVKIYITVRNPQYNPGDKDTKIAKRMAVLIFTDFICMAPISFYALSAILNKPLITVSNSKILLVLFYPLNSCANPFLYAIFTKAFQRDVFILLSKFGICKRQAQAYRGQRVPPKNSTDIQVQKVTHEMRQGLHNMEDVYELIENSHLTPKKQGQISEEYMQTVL
Method in brief: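 TSHR-HEK293 cells were plated and held 18 h at 37C/5% CO2, then given compound plus Ro20-1724 and stimulated with TSH at 1.5 ng/mL final. After 30 min at room temperature, cAMP was detected with cAMP-d2/anti-cAMP-cryptate (1 h) by fluorescence.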

[19] = qHTS assay to identify small molecule agonists of the estrogen receptor alpha (ER-alpha) signaling pathway in the presence of an antagonist - cell viability counter screen (AID 1259386);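 also: cells exposed to compounds for 22 h at 37 °C before the viability read; nearly all actives have a fitted effect of over 30% in size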; also: potency is read from the fitted curve at half-maximal effect
Method in brief: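 Cell viability in VM7Luc4E2 cells (endogenous full-length ER-alpha) measured by CellTiter-Fluor fluorescence in the same wells as the luciferase screen. Cells pre-cultured 5 days in charcoal-stripped serum, then treated 22 h with compounds at 15 concentrations plus 10.0nM ICI-182,780.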

[20] = molecular target: Progesterone receptor (Homo sapiens) (UniProt P06401); test: qHTS assay to identify small molecule antagonists of the progesterone receptor (PR) signaling pathway (AID 1346795; active = well fitted inhibition curve with a large enough effect in the signal ratio in the repeat runs, not every such curve was filed as active; the % refers to the signal ratio)
Method in brief: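 Beta-lactamase reporter, HEK293T PR-UAS-bla line; 2% charcoal-stripped FBS; 6 hr pre-incubation, 37C/5% CO2. Compound + R5020 1 nM final, 16 hr. LiveBLAzer B/G FRET substrate, 2 hr RT; fluorescence intensity read.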

Compound | Potency [1] | outcome [2] | Potency [3] | outcome [4] | Potency [5] | outcome [6] | Potency [7] | outcome [8] | outcome [9] | outcome [10] | Potency [11] | Potency [12] | Potency [13] | outcome [14] | Potency [15] | Potency [16] | outcome [17] | outcome [18] | Potency [19] | Potency [20]
Cc1cc(O)c2c(c1)C(=O)c1cccc(O)c1C2=O | 13.4 µM (active) | inactive | inactive | inactive | inactive | inactive | inactive | inactive | inactive | inactive | inactive | inactive | inactive | inactive |  |  |  |  |  | 
CC(=O)OC[C@H]1O[C@@H](OC(C)=O)[C@H](OC(C)=O)[C@@H]1OC(C)=O | inactive | inactive | inactive |  |  |  | inactive | inactive | inactive | inactive | inactive |  | inactive |  | inactive | inactive | inactive | inactive | inactive | inactive
CC1=NN(c2ccc(S(=O)(=O)O)cc2)C(=O)C1N=Nc1ccccc1 (configuration not stated) | inactive | inactive |  | inactive |  |  | 30.6 µM (active) | inactive | inactive | inactive | inactive | inactive | inactive |  |  | inactive |  |  | 30.6 µM (active) | inactive
CCCCCCCC[Si](OCC)(OCC)OCC | inactive | inactive | inactive |  | inactive | inactive |  | inactive |  |  | inactive | inactive | inactive | inactive | inactive |  |  |  | inactive | inactive
O=C(COCCOCCOCC(=O)Nc1c(I)cc(I)c(C(=O)O)c1I)Nc1c(I)cc(I)c(C(=O)O)c1I | inactive | inactive | inactive |  | inactive | inactive |  | inactive | inactive | inactive | inactive | inactive | inactive | inactive | inactive | inactive | inactive | inactive | inactive | inactive
FC(F)(F)c1ccc(Cl)cc1Cl | inactive | inactive | inactive |  |  |  | inactive | inactive |  |  | inactive |  | inactive | inactive | inactive | inactive | inactive | inactive | inactive | inactive
